The values below come from the supplement of paper PMC13380429.

The structures appear in SMILES notation. A number with no mark means an inactive call.

The test system of the assay is Vero E6 infected with SARS-CoV-2. The assay is described as follows: inhibition of SARS-CoV-2 cytopathic effect; higher = more antiviral protection, active = above 15. The following applies: 48 h. A general note: Cytopathic effects are the visible damage that an infection or toxin causes in cultured cells.

`CSCC[C@H](NC(=O)[C@H](CC(C)C)NC(=O)CNC(=O)[C@H](Cc1ccccc1)NC(=O)[C@H](Cc1ccccc1)NC(=O)[C@H](CCC(N)=O)NC(=O)[C@H](CCC(N)=O)NC(=O)[C@@H]1CCCN1C(=O)[C@H](CCCCN)NC(=O)[C@@H]1CCCN1C(=O)[C@@H](N)CCCN=C(N)N)C(N)=O` [substance-P]: the “inhibition of SARS-CoV-2 cytopathic effect” value (shortened to “inhibition”) was -5.5% (1 nM); -11.3% (8.33 nM); -9.37% (100 nM); -10.4% (833.33 nM); -5.64% (10000 nM).
On the same counts, the results for `C[C@](O)(COc1ccc(C#N)cc1)C(=O)Nc1ccc(C#N)c(C(F)(F)F)c1` [ostarine] are -0.2%, -1.03%, 1.02%, -1.16% and 1.37%.
On the same counts, the results for `Cc1cc(N2CCCCC2)nc2ccccc12` are -1.33%, 3.15%, -0.88%, 0.63% and 4.47%.
Consider `CCOC(=O)C1=C[C@]2(CC)CCCN3CCc4c(n1c1ccccc41)[C@@H]32` [vinpocetine], for which the “inhibition” value was -3.18% (1 nM); 0.85% (8.33 nM); 4.53% (100 nM); 1.98% (833.33 nM); -1.06% (10000 nM).
Consider `CCCC(C)C1(CC)C(=O)NC(=S)NC1=O` (stereo not given) [thiopental], for which the “inhibition” value is -0.77% (1 nM); 0.01% (8.33 nM); 0.2% (100 nM); 1.29% (833.33 nM); 0.45% (10000 nM).
For `O=C(Oc1ccc(Br)cc1)N1CCN2CCC1CC2`, in that order: 1.3%, 1.31%, 4.76%, 1.51% and 0.59%.
For `C=C1/C(=C\C=C2/CCC[C@]3(C)[C@@H]([C@H](C)CCCC(C)C)CC[C@@H]23)C[C@@H](O)C[C@@H]1O` [alfacalcidol], in that order: 2.5%, -0.82%, -1.14%, 0.53% and -5.24%.
For `O=S(=O)(c1ccccc1)c1cnc2c(N3CCNCC3)cccc2c1`, in that order: -2.8%, -0.02%, -3.01%, 0.98% and 1.43%.
For `CCCCC/C=C\C/C=C\C/C=C\C/C=C\CCCC(=O)Nc1ccc(O)cc1`, the “inhibition” value was -2.34% (1 nM); -1.32% (8.33 nM); 3.11% (100 nM); 0.42% (833.33 nM); -4.16% (10000 nM).
On the same counts, the results for `CC(Cc1cccc(C(F)(F)F)c1)NCCOC(=O)c1ccccc1` (stereo not given) [benfluorex] are 0.5%, 0.35%, -0.24%, -1.03% and 0.26%.
For `Cc1c(C(=O)Nc2ccc(N3C[C@@H](C)O[C@@H](C)C3)nc2)cccc1-c1ccc(OC(F)(F)F)cc1` [sonidegib], the “inhibition” value reads like this: (1 nM) 1.64%; (8.33 nM) -0.28%; (100 nM) -1.14%; (833.33 nM) -2.32%; (10000 nM) -7.02%.
For `Clc1ccc(-c2nc3sccn3c2/C=N/OCc2ccc(Cl)c(Cl)c2)cc1`, in that order: -0.5%, -0.99%, -1.16%, -0.11% and 0.21%.
On the same counts, the results for `COc1cc2c(cc1OC)CN(CCc1ccc(NC(=O)c3cccc4c(=O)c5cccc(OC)c5[nH]c34)cc1)CC2` [elacridar] are 14.2%, 2.41%, 0.67%, -0.09% and -4.73%.
On the same counts, the results for `FC(F)(F)c1cc(CO[C@H]2CCCN[C@H]2c2ccccc2)cc(C(F)(F)F)c1` are 0.32%, -2.69%, -5.07%, -6.64% and 18.1% (active).
On to `CS(=O)(=O)Nc1ccc2oc3c(OC(F)F)ccc(C(=O)Nc4c(Cl)cncc4Cl)c3c2c1` [oglemilast], for which the “inhibition” value (1 nM) was -1%; the “inhibition” value (8.33 nM) was 0.83%; the “inhibition” value (100 nM) is 1.63%; the “inhibition” value (833.33 nM) was 0.94%; the “inhibition” value (10000 nM) is 1.89%.
On the same counts, the results for `COc1cc(/C=C/C(N)=O)cc(OC)c1OC` [cintriamide] are -2.6%, 1.17%, -4.56%, 2.97% and 2.84%.
For `Nc1nc2c(ncn2[C@@H]2O[C@H](CO)[C@@H](O)[C@H]2O)c(=O)[nH]1` [guanosine], in that order: -3.19%, -0.4%, -0.7%, -1.53% and 0.09%.
